{"source": "PubChem BioAssay AID602254", "about": "(Broad Institute, 2012)", "note": "The whole screen tested about 1,000 compounds, of which fewer than 10 were called active.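 Rule for the calls: active = fitted half-maximal concentration no higher than twice the top valid tested dose, with signal falling; inconclusive = flat curve with 30 to 70% inhibition, or poor fit; inactive = the rest.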 The list is a sample of the results. Measured potencies and affinities stand elsewhere.", "data": [{"target": "Golgi-associated PDZ and coiled-coil motif-containing protein (Homo sapiens) (UniProt Q9HD26)", "test": "CAL PDZ domain peptide-binding inhibitors, dose response, biochemical, fluorescence polarization, untagged CAL PDZ, cherry-pick, set 2 (AID 602254);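 note: 0% = DMSO neutral control and -100% = unlabeled peptide PRC23 positive control; more negative means stronger blocking of peptide binding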", "conditions": "Purified CAL PDZ, TMR peptide fluorescence polarization; series mostly up to 60 µM; activity change, negative = inhibition: at the top concentration", "values": [{"molecule": "O=C(NNC(=O)C1CCC1)c1ccc(Br)cc1", "activity change, negative = inhibition": "-0.869% (inactive)"}, {"molecule": "CC1CCN(C(=O)COc2ncnc3ccccc23)CC1", "activity change, negative = inhibition": "-1.92% (inactive)"}, {"molecule": "COc1ccc(CCC(=O)Nc2ncc(C)s2)cc1OC", "activity change, negative = inhibition": "-1.11% (inactive)"}, {"molecule": "CC(=O)Nc1ccc(NCC(=O)c2ccccc2)cc1", "activity change, negative = inhibition": "5.34% (inactive)"}, {"molecule": "O=C(Oc1ccccc1)N1CCOCC1", "activity change, negative = inhibition": "0.207% (inactive)"}, {"molecule": "CCCN1CCN(S(=O)(=O)c2ccc3c(c2)CCC(=O)N3)CC1", "activity change, negative = inhibition": "-0.697% (inactive)"}, {"molecule": "COC(=O)c1c(NC(=O)CN(C)CC(=O)Nc2ccc(C)cc2)sc2c1CCC(C)C2", "note": "(configuration not stated)", "activity change, negative = inhibition": "0.538% (inactive)"}, {"molecule": "CCOC(=O)Cn1c(=O)oc2cc(S(=O)(=O)N(C)Cc3ccccc3)ccc21", "activity change, negative = inhibition": "-0.806% (inactive)"}, {"molecule": "CC(C)Oc1cccc(C(=O)C2CCCN(C(=O)CCn3cnnn3)C2)c1", "note": "(configuration not stated)", "activity change, negative = inhibition": "0.618% (inactive)"}, {"molecule": "CC1CCC(NC(=O)c2nn(C)c3c2CSc2ccccc2-3)CC1", "note": "(configuration not stated)", "activity change, negative = inhibition": "-0.08% (inactive)"}, {"molecule": "CCOC(=O)c1ccc(S(=O)(=O)NCC(C)(C)N2CCOCC2)cc1", "activity change, negative = inhibition": "0.845% (inactive)"}, {"molecule": "c1ccc(CN2CCCC3(CCCN(Cc4nc(COc5ccccc5)no4)C3)C2)cc1", "note": "(configuration not stated)", "activity change, negative = inhibition": "-0.026% (inactive)"}, {"molecule": "O=C(COc1ccc(Cl)cc1)Nc1cc(NC(=O)COc2ccc(Cl)cc2)cc(C(=O)O)c1", "activity change, negative = inhibition": "9.23% (inactive)"}, {"molecule": "CN(Cc1cnccn1)Cc1nc(Cc2ccccc2F)no1", "activity change, negative = inhibition": "0.187% (inactive)"}, {"molecule": "CCCNC(=O)C1CCC(CNS(=O)(=O)c2ccc3c(c2)CC(C)N3C(C)=O)CC1", "note": "(configuration not stated)", "activity change, negative = inhibition": "0.309% (inactive)"}, {"molecule": "Fc1ccc(Cn2cc(C(=S)N3CCOCC3)c3ccccc32)cc1", "activity change, negative = inhibition": "0.943% (inactive)"}, {"molecule": "CCC(=O)N1CCc2cc(Br)cc(S(=O)(=O)N3CCCCC3CC)c21", "note": "(configuration not stated)", "activity change, negative = inhibition": "-1.65% (inactive)"}, {"molecule": "CC1CCN(Cc2nnnn2CCCC(=O)NCCc2cnn(C)c2)CC1", "activity change, negative = inhibition": "-1.37% (inactive)"}, {"molecule": "Cc1ccc(O)c(-c2cc(-c3cccc(Br)c3)n[nH]2)c1", "activity change, negative = inhibition": "0.711% (inactive)"}, {"molecule": "C=CCc1ccc(OCCCCN2CC(C)OC(C)C2)c(OC)c1", "note": "(configuration not stated)", "activity change, negative = inhibition": "0.21% (inactive)"}, {"molecule": "Cc1noc(NS(=O)(=O)c2ccc(NC(=O)c3ccc(N(C)C)cc3)cc2)c1C", "activity change, negative = inhibition": "-0.732% (inactive)"}, {"molecule": "Cc1ccc(NC(=O)CN(C)C(=O)COc2cccc3ccc(C)nc23)cc1", "activity change, negative = inhibition": "-0.235% (inactive)"}, {"molecule": "COc1ccc(-c2[nH]ncc2CNC(C)CCn2cccn2)cc1F", "note": "(configuration not stated)", "activity change, negative = inhibition": "-0.462% (inactive)"}, {"molecule": "Cc1ccc(N2CCN(CCCCN3C(=O)C4CCCN4C3=O)CC2)cc1", "note": "(configuration not stated)", "activity change, negative = inhibition": "-1.07% (inactive)"}, {"molecule": "COc1ccc(-c2csc(N3C(=O)CNC3=S)n2)cc1", "activity change, negative = inhibition": "-9.99% (inactive)"}, {"molecule": "N#Cc1ccc(NC(=O)NN2CCCCCC2)cc1", "activity change, negative = inhibition": "2.36% (inactive)"}, {"molecule": "CCN1CCCc2cc(CN(CCN3CCOCC3)C(=S)Nc3cccc(C)c3)ccc21", "activity change, negative = inhibition": "1.91% (inactive)"}, {"molecule": "N/N=C(\\c1ccccc1)c1cc(Br)ccc1N", "activity change, negative = inhibition": "1.57% (inactive)"}, {"molecule": "COc1ccc(NC(=O)Oc2cc(C)ccc2C(C)C)cc1", "activity change, negative = inhibition": "-0.959% (inactive)"}, {"molecule": "OCCCc1cn(Cc2ccccc2)c2ccccc12", "activity change, negative = inhibition": "-0.804% (inactive)"}, {"molecule": "O=C(Cn1cccc1C(=O)c1ccccc1)NCc1ccccc1Cl", "activity change, negative = inhibition": "-3.87% (inactive)"}, {"molecule": "CC(C)(C)c1cc(C(=O)NNc2cccc(Cl)c2)n(Cc2ccccc2)n1", "activity change, negative = inhibition": "-0.821% (inactive)"}, {"molecule": "O=C(NCc1ccc(F)cc1)c1c2c(nc3ccccc13)CCN(Cc1ccccc1)C2", "activity change, negative = inhibition": "-1.25% (inactive)"}, {"molecule": "CC(C)CC1NC(=O)N(CC(=O)N(C)C2CCCCC2)C1=O", "note": "(configuration not stated)", "activity change, negative = inhibition": "-0.87% (inactive)"}, {"molecule": "N#Cc1c(N)c(C#N)c(-c2ccc(O)cc2)c2c1CCCC2", "activity change, negative = inhibition": "-0.315% (inactive)"}, {"molecule": "Cc1cccc(C)c1NC(=S)NC(C)(C)CO", "activity change, negative = inhibition": "1.29% (inactive)"}, {"molecule": "CC(C)(C)OC(=O)n1cc(C(=O)c2ccccc2O)cn1", "activity change, negative = inhibition": "1.29% (inactive)"}, {"molecule": "Cc1cc(Nc2ccccc2Cl)nc(-c2ccccc2O)n1", "activity change, negative = inhibition": "1.86% (inactive)"}, {"molecule": "CN(C)CCCNC(=S)Nc1ccc(Oc2ccccc2)cc1", "activity change, negative = inhibition": "-9.71% (inactive)"}, {"molecule": "COC(=O)c1ccc(NC(=S)Nc2cccc(C)n2)cc1", "activity change, negative = inhibition": "-2.33% (inactive)"}, {"molecule": "Cc1cc(C)nc(NCC(O)CNc2ccccc2C)n1", "note": "(configuration not stated)", "activity change, negative = inhibition": "2.94% (inactive)"}, {"molecule": "Cc1ccc(Cl)c(NC(=O)COC(=O)C2CCC2)c1Cl", "activity change, negative = inhibition": "-2.31% (inactive)"}, {"molecule": "COC(=O)c1cc2ccsc2n1Cc1cccc(F)c1", "activity change, negative = inhibition": "1.78% (inactive)"}, {"molecule": "O=S(=O)(NC1CCCC1)c1ccc(-n2cnnn2)cc1", "activity change, negative = inhibition": "0.658% (inactive)"}, {"molecule": "COc1ccc(Cl)cc1C(=O)NNC(=O)CNC(=O)c1ccc(C)s1", "activity change, negative = inhibition": "-0.888% (inactive)"}, {"molecule": "COc1ccc(CCNS(=O)(=O)c2ccc(-n3cnnn3)c(OC)c2)cc1OC", "activity change, negative = inhibition": "1.4% (inactive)"}, {"molecule": "COc1ccccc1C(=O)NC(CCSC)C(=O)NC1CC1", "note": "(configuration not stated)", "activity change, negative = inhibition": "4.47% (inactive)"}, {"molecule": "COc1ccc(OCCSc2nnc(C(C)NC(=O)c3ccccc3F)n2C)cc1", "note": "(configuration not stated)", "activity change, negative = inhibition": "-3.42% (inactive)"}, {"molecule": "CCSc1nnc(NC(=O)CCNC(=O)c2ccccc2Cl)s1", "activity change, negative = inhibition": "-1.72% (inactive)"}, {"molecule": "COc1ccc(NC(=O)Nc2nnc(C(C)(C)C)s2)cc1", "activity change, negative = inhibition": "-1.28% (inactive)"}, {"molecule": "O=C(CNC(=O)CNC(=O)c1ccc(Cl)cc1Cl)NCc1cccc(Cl)c1", "activity change, negative = inhibition": "-0.331% (inactive)"}, {"molecule": "O=C(O)CC(CNC(=O)C1CCCN1C(=O)OCc1ccccc1)c1ccccc1", "note": "(configuration not stated)", "activity change, negative = inhibition": "-2.42% (inactive)"}, {"molecule": "CC(=O)c1cc(Cl)ccc1OCC(=O)Nc1cccc(S(=O)(=O)N2CCCC2)c1", "activity change, negative = inhibition": "6.73% (inactive)"}, {"molecule": "O=C(COc1ccc2c(c1)OCO2)Nc1nccs1", "activity change, negative = inhibition": "1.01% (inactive)"}, {"molecule": "COC(=O)c1ccc(CN2C(=O)c3ccccc3S2(=O)=O)cc1", "activity change, negative = inhibition": "-0.049% (inactive)"}, {"molecule": "CCc1nnc(NC(=O)c2cc(S(=O)(=O)N3CCCCC3)ccc2C)s1", "activity change, negative = inhibition": "1.84% (inactive)"}, {"molecule": "COC(=O)c1cc(S(=O)(=O)N2CCCC(C)C2)c[nH]1", "note": "(configuration not stated)", "activity change, negative = inhibition": "1.02% (inactive)"}]}]}
